Measurements reported in PubChem BioAssay AID1159580 (chemical genetic matrix, 2015).
In all, about 5,500 compounds went through this assay and about 2,000 (36%) were called active. Another 18% or so got no clear call; they are omitted. Cut-off read from the data, not from the text of the source: active = normalized growth mostly below about 0.91 (no sharp cut-off); inconclusive = no clear call, values can overlap the other calls; inactive = mostly above about 0.92. The list shows a part of the results.

Experiment: chemical genetic growth profiling, strain panel (AID 1159580);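 note: tested at 20 µM; growth read once vehicle control cultures reached saturation at 30 °C; 1 = growth at the plate median or of vehicle wells; lower values mean less growth of the strain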
Details: growth OD

Measured: normalized growth

NS(=O)(=O)c1ccc(-n2ncc3ccccc3c2=O)cc1
inactive: S. cerevisiae deletion strains, locus YAL013W, strain DEP1, stronger effect = lower value 1.02 | S. cerevisiae deletion strains, locus YBR229C, strain ROT2, stronger effect = lower value 1.01 | S. cerevisiae deletion strains, locus YCL061C, strain MRC1, stronger effect = lower value 1.01 | S. cerevisiae deletion strains, locus YDL101C, strain DUN1, stronger effect = lower value 1.04 | S. cerevisiae deletion strains, locus YDL134C, strain PPH21, stronger effect = lower value 1.02 | S. cerevisiae deletion strains, locus YDR150W, strain NUM1, stronger effect = lower value 0.989 | S. cerevisiae deletion strains, locus YEL061C, strain CIN8, stronger effect = lower value 0.987 | S. cerevisiae deletion strains, locus YGR078C, strain PAC10, stronger effect = lower value 1.02 | S. cerevisiae deletion strains, locus YHR030C, strain SLT2, stronger effect = lower value 1.05 | S. cerevisiae deletion strains, locus YHR087W, strain rtc3, stronger effect = lower value 1 | S. cerevisiae deletion strains, locus YJR043C, strain POL32, stronger effect = lower value 1.01 | S. cerevisiae deletion strains, locus YJR075W, strain HOC1, stronger effect = lower value 1.02 | S. cerevisiae deletion strains, locus YKL190W, strain CNB1, stronger effect = lower value 1 | S. cerevisiae deletion strains, locus YLR039C, strain RIC1, stronger effect = lower value 1.01 | S. cerevisiae deletion strains, locus YLR058C, strain SHM2 (second series), stronger effect = lower value 0.994 | S. cerevisiae deletion strains, locus YLR085C, strain ARP6, stronger effect = lower value 0.984 | S. cerevisiae deletion strains, locus YLR262C, strain YPT6, stronger effect = lower value 1.06 | S. cerevisiae deletion strains, locus YML094W, strain GIM5, stronger effect = lower value 0.986 | S. cerevisiae deletion strains, locus YMR219W, strain ESC1, stronger effect = lower value 1 | S. cerevisiae deletion strains, locus YMR263W, strain SAP30, stronger effect = lower value 1.01 | S. cerevisiae deletion strains, locus YMR307W, strain GAS1, stronger effect = lower value 0.981 | S. cerevisiae deletion strains, locus YNL153C, strain GIM3, stronger effect = lower value 0.996 | S. cerevisiae deletion strains, locus YNL298W, strain CLA4 (second series), stronger effect = lower value 1.01 | S. cerevisiae deletion strains, locus YNL322C, strain KRE1, stronger effect = lower value 1.01 | S. cerevisiae deletion strains, locus YNR030W, strain Alg12, stronger effect = lower value 1.01 | S. cerevisiae deletion strains, locus YPL055C, strain LGE1, stronger effect = lower value 1.02 | S. cerevisiae deletion strains, locus YPL241C, strain CIN2, stronger effect = lower value 1.03 | S. cerevisiae deletion strains, locus YPR135W, strain CTF4, stronger effect = lower value 1.06 | S. cerevisiae strains, strain wild type, stronger effect = lower value 1.01
